The sample as a whole holds a higher share of hits than the screen did.
RBX1-CUL1 inh – blocks human RBX1-Cullin-1 di-ubiquitin formation; 140,000 tested, 0.6% active; in vitro K48 di-Ub FRET, acceptor:donor ratio, 45 min; inhibition, % at 10 µM; in the data active = inhibition above about 25%
Target sequence (P62877 whole entry, looked up): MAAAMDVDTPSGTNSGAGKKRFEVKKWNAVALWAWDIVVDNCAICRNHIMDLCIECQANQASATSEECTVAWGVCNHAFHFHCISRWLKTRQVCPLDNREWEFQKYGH
Target sequence (Q13616 whole entry, looked up): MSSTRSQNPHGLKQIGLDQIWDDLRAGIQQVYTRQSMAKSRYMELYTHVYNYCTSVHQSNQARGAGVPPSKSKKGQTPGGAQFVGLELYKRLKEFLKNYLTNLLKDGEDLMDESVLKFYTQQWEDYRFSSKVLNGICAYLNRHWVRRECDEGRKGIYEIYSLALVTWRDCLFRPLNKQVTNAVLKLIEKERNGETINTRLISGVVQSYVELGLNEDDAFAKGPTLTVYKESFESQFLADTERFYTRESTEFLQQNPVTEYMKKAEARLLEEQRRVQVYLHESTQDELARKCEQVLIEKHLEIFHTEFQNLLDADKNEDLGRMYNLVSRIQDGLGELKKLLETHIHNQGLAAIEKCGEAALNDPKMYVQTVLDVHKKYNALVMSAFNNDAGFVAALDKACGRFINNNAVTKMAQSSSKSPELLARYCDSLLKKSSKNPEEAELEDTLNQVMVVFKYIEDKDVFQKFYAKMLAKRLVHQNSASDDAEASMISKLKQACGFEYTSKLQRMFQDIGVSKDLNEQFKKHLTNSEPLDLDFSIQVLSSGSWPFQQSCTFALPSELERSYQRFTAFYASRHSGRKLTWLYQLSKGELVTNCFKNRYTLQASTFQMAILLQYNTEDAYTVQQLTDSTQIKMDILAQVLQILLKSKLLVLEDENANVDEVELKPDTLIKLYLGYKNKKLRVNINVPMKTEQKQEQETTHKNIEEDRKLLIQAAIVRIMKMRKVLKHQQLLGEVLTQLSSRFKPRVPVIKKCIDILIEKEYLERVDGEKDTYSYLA
An asterisk follows results filed as active.

SMILES | RBX1-CUL1 inh
CCCn1c(CC)nc([N+](=O)[O-])c1S(=O)(=O)c1ccccc1 | 3
O=C(O)c1cccc(N=C2C(=O)N(c3ccc(Cl)cc3Cl)C(=O)C2Cl)c1 (stereo not given) | -7
CCN=C1CC=CC=C(c2ccc3ccccc3n2)C1=O | -4
COC(=O)c1ccc(CN2CCC3(CC2)c2ccccc2[C@@H](NC(=O)c2ccco2)[C@@H]3OC)cc1 | -4
CCOC(=O)C1=C(C)N=c2s/c(=C\c3ccc(O)cc3)c(=O)n2C1c1ccc(OCC)cc1 (stereo not given) | 2
O=C1NC(=S)N(c2cccc(Cl)c2Cl)C(=O)/C1=C/c1cn(Cc2ccc3ccccc3c2)c2ccccc12 | -15
CC(OC1CC(=O)CC2C(=O)c3c(O)ccc(O)c3C(=O)C12)c1ccc2ccccc2c1 (stereo not given) | 97*
COc1ccccc1NC(=O)c1c(NCc2ccc(C)o2)sc2c1CCCCC2 | 24
CC1=NN(c2ccc(F)cc2)C(=O)/C1=C/c1ccc2c(c1)n(C)c(=O)n2C | 0
CC(=O)c1sc(N2C(=O)C(=O)C(C(=O)c3cc4ccccc4o3)C2c2ccc(O)cc2)nc1C (stereo not given) | 11
Cc1c(C)n(C)c2ccc(C(=O)NC3C4CC5CC(C4)CC3C5)cc12 (stereo not given) | 6
O=C(/C=C/c1cc[n+](CC(=O)c2ccc3cccc4c3c2CC4)cc1)c1ccc2cccc3c2c1CC3 | 87*
CC1=NN(c2cc(Cl)cc(Cl)c2)C(=O)/C1=C\c1ccc(N2CCOCC2)cc1 | 0
COc1ccc(/C=c2/sc3n(c2=O)C(c2cccc(F)c2)C2=C(N=3)c3ccccc3CC2)cc1OC (stereo not given) | -1
Cc1ccnc(NC(=O)c2ccc(Cl)cc2Cl)c1 | 6
N#C/C(=C\c1ccc(Cl)s1)C(N)=O | 3
CC(C)c1n[nH]c2c1CN(C(=O)Cn1nnc3ccccc3c1=O)CC2 | -2
O=C(CSc1n[nH]c(-c2ccc(F)cc2)n1)N1CCN(c2ccc(F)cc2)CC1 | 11
Cc1ccccc1OCC(=O)NC(C(=O)N/N=C/c1ccc(OCc2ccccc2C#N)cc1)C(C)C (stereo not given) | 96*
CCOC(=O)C(C)Sc1cc(C)c2ccccc2n1 (stereo not given) | 5
COc1ccc2c(c1)C(=O)Cc1ccccc1O2 | 67*
Cc1cccc(C)c1NS(=O)(=O)c1ccc2c(c1)[C@H]1C=CC[C@H]1[C@@H](c1ccc(Cl)cc1)N2 | 8
CCOC(=O)C1C(=O)/C(=C\c2ccco2)N=C1C (stereo not given) | -6
CCOc1cc(-c2ccc3c(c2)OCO3)cc(=Nc2cccc(OC)c2)c2c(C)oc(C)c12 | 0
c1ccc(C[n+]2cccc3c2CCCC3)nc1 | 45*
SMILES | RBX1-CUL1 inh
COc1ccc(OC(C)C(=O)NCc2nc(-c3ccc(Cl)cc3)no2)cc1 (stereo not given) | 2
COc1ccc(Cn2nnc3c2C(=O)c2nnn(Cc4ccc(OC)cc4)c2C3=O)cc1 | 45*
Cc1ccc2oc(-c3cc(NC(=O)c4oc5ccccc5c4C)ccc3Cl)nc2c1 | -1
CCN1C(=O)C2(c3ccccc31)c1c(n[nH]c1-c1ccc(C)cc1)OC(=N)C2C#N (stereo not given) | -4
CCN(CC1CCN(C2CCN(C)CC2)CC1)C(=O)CCC(=O)c1ccccc1 | -3
CC(=O)NS(=O)(=O)c1ccc(-c2ccc(C=C3C(=O)NC(=S)NC3=O)o2)cc1 | 41*
Cc1nn(C)c(C)c1NC(=O)CSc1nnc(C)n1-c1ccccc1 | 0
O=C1S/C(=C\c2cc(Br)cc(Cl)c2O)C(=O)N1Cc1ccc(F)cc1 | 40*
COC(=O)c1cc(-c2ccc(/C=C3/SC(=O)NC3=O)o2)ccc1Cl | -4
COC(=O)c1cc2c(C)cc(=O)oc2cc1OC | 0
COc1cccc(CNc2ccc(N3CCOCC3)cc2)c1OC | 11
CCOc1cc(C2Nc3ccc4ccccc4c3C3=C2C(=O)CCC3)ccc1OCCO (stereo not given) | 4
O=C1NN(c2ccc(F)c(Cl)c2)C(=O)/C1=C/c1ccc(-c2cccc(Cl)c2)o1 | -8
CCCCN(CC)C(=O)CSc1nc2n[nH]c(C)c2c(=N)n1-c1ccc(CC)cc1 | -5
CCN(C)C(=O)C1CCCN(C2CCN(c3nc4ccccc4o3)CC2)C1 (stereo not given) | 8
CCCN1C(=O)/C(=C/c2ccc(N(C)C)cc2)SC1=S | -5
CCOc1cc(/C=C2\C(=O)NN(c3ccccc3)C2=O)cc(Br)c1OCc1ccc(Cl)c(Cl)c1 | 12
CC(=O)Nc1ccc(-n2c(C)ccc2C)cc1 | 2
COC(=O)C1=CN(c2cccc(C(F)(F)F)c2)C=C(C(=O)OC)C1c1cccs1 | -1
O=C(CN1C(=O)S/C(=C\c2cc(Cl)cc(Br)c2O)C1=O)Nc1ccccc1F | 26*
O=C1NN(c2cccc(F)c2)C(=O)/C1=C/c1ccc(-c2ccc(Cl)cc2)o1 | 5
CCCc1nn2c(C)c(-c3ccccc3)nc2s1 | 22
Cc1ccccc1NC(C)c1cc(Cl)ccc1O (stereo not given) | -6
O=c1[nH]nnc2c1sc1nc3c(c(-c4ccco4)c12)CCc1ccccc1-3 | 67*
CCOc1ccc(OCC)c(N2C(=O)NC(=O)/C(=C\c3ccc(OCC#N)cc3)C2=O)c1 | 2
SMILES | RBX1-CUL1 inh
O=C(O)CCCNc1cc(N2CCN(C3CCCCC3)CC2)c2noc3c2c1C(=O)c1ccccc1-3 | -2
CCOC(=O)c1c(C(=O)OCC)c(C)n(-c2ccccc2C(=O)O)c1C | 36*
CCN=C1CC=CC=C(C(=O)/C=C/c2ccc(Cl)cc2)C1=O | 79*
Cc1ccc(OCc2ccc(C(=O)NCc3ccc(Cl)cc3)o2)c([N+](=O)[O-])c1 | -11
Cc1sc2nc(-c3ccccc3)[nH]c(=O)c2c1C | 7
CCOc1ccc(C2C3=C(CC(C)(C)CC3=O)N(c3cccc(C(F)(F)F)c3)C3=C2C(=O)CC(C)(C)C3)cc1OCC | 0
COc1cc(/C=C2\SC(=S)N(c3cccc(C(F)(F)F)c3)C2=O)ccc1OCC(=O)O | -2
C=CCOc1c(Cl)cc(CNCCCC)cc1OC | 5
Cc1c(Cl)cccc1N1C(=O)/C(=C/c2cn(CC(=O)O)c3ccccc23)C(=O)NC1=S | 81*
O=S(=O)(Nc1ccc(-c2ccc(N3CCCC3)nn2)cc1)c1ccc(C(F)(F)F)cc1 | -12
C=CCNC(=O)C(C(=O)OCC)C1CCCCC1 (stereo not given) | -7
Cc1ccc(-c2ccccc2)n1-c1ccc(C(=O)N/N=C\c2ccc(N3CCOCC3)o2)cc1 | -10
COc1ccc2c(c1)C=C1C(=CC(=Nc3ccc(Br)cc3)CC1(C)C)O2 | 54*
Cc1cccc(COc2ccccc2/C=C2\C(=O)NN(c3ccccc3)C2=O)c1 | 8
CCN=C1CC=CC=C(C(=O)/C=C/c2ccccc2Cl)C1=O | 3
Cc1ccccc1C(=O)Nc1cccc(-c2nc3cccnc3s2)c1 | -10
CCOc1cc(/C=C2\C(=O)NN(c3ccccc3)C2=O)cc(Br)c1OCCCOc1ccc(C)cc1 | 17
O=C(c1ccc(Cl)s1)N1CCN(C2CCCCC2)CC1 | 72*
CCc1ccc(S(=O)(=O)Nc2ccc3c(c2)sc(=O)n3C)cc1 | -13
O=C1c2ccccc2C(=O)C(O)(O)C1(O)O | 100*
CC1CCN(Cn2nc(COc3ccc(C4CCCCC4)cc3)n(C)c2=S)CC1 | 2
Cc1ccc(S(=O)(=O)N=NC2CCSCC2)cc1 | -1
COCCCNc1oc(-c2ccc(COc3ccc(Cl)cc3)o2)nc1C#N | -8
CCc1ccc(O)c(NC(=S)NC(=O)c2cccc3ccccc23)c1 | -9

Compound activity as filed in PubChem.
